Inconclusive results are not listed. Entries that show only a call come without a potency. Active and inactive are the calls of the source. Calls come from the whole dose curve; as a rule, active = well fitted curve in the direction sought with a large enough effect; inconclusive = small, poorly fitted or top-dose-only effect, or another doubt; inactive = no such curve, though single readings can be large; an effect the other way counts as inactive or inconclusive.
Potency is the fitted concentration of half-maximal effect.

The nature of one assay: qHTS assay to identify small molecule inhibitors of chordoma cells - UCH-1 (AID 1259355). Note: nearly all actives have a fitted effect of over 55% in size. Particulars: UCH-1 chordoma viability, CellTiter-Glo, 48 h, combination; series mostly up to 46.1 µM. The method, boiled down:
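Cells (800/well) were seeded and left overnight at 37 C, 5% CO2, then treated with drugs at 15 concentrations plus a combination mix of auranofin, camptothecin, doxorubicin, rubitecan and topotecan. Viability after 48hr was read by CellTiter-Glo luminescence.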
A general note: Quantitative high-throughput screening tests each substance at several concentrations.
For the molecule `O=C(O)c1ccc2[nH]cc(CCCCN3CC=C(c4ccccc4)CC3)c2c1`, the Potency result is “inactive”.

`CC[N+]1(C)CCCC(OC(=O)C(O)(c2ccccc2)c2ccccc2)C1` (stereo unspecified): the Potency entry is “inactive”.

Take `CC(=O)Nc1cc([As](=O)(O)O)ccc1O`: the Potency entry is “inactive”.

As for `N[C@@H](Cc1ccc(Oc2cc(I)c(O)c(I)c2)c(I)c1)C(=O)O`, the Potency result was “inactive”.

Take `CC(C)(N)Cc1ccc(Cl)cc1`: the Potency result was “inactive”.

Take `NP(N)(=O)NC(=O)c1ccc(F)cc1`: the Potency result is “inactive”.

In the case of `CC(C)NCC(O)c1ccccc1Cl` (stereo unspecified), the Potency result was “inactive”.

For `Cc1ncc(CNC(=O)N(CCCl)N=O)c(N)n1`, the Potency result is “inactive”.

As for `CN1C(=S)CN=C(c2ccccc2)c2cc(Cl)ccc21`, the Potency entry was “inactive”.

With `CCOP(=S)(OCC)Oc1cc(C)nc(C(C)C)n1`, the Potency result was “inactive”.

`c1ccc(C2CC2)c(OCC2=NCCN2)c1`: the Potency entry was “inactive”.

For the molecule `COc1ccccc1N1CCNCC1`, the Potency entry is “inactive”.

Consider `O=c1oc2ccccc2c(O)c1C(CC(O)c1ccc(-c2ccc(Br)cc2)cc1)c1ccccc1` (stereo unspecified), for which the Potency result is “inactive”.

As for `C=C1C[C@@H]2[C@H](CC[C@]3(C)C(=O)CC[C@@H]23)[C@@]2(C)C=CC(=O)C=C12`, the Potency result is “inactive”.

As to `CCCN1CCC[C@@H]2Cc3nc(N)ncc3C[C@H]21`, the Potency entry was “inactive”.

Take `CCN(CC)CCN1C(=O)CN=C(c2ccccc2F)c2cc(Cl)ccc21`: the Potency entry is “inactive”.

As to `O=C1NCN(c2ccccc2)C12CCN(CC1COc3ccccc3O1)CC2` (stereo unspecified), the Potency entry is “inactive”.

Take `N#CC(C#N)=Cc1ccc(O)c(O)c1`: the Potency result was “inactive”.

Regarding `Clc1ccc(CCC(Cn2ccnc2)Sc2c(Cl)cccc2Cl)cc1` (stereo unspecified), the Potency entry is “inactive”.

On to `NCCc1cc(O)c(O)cc1O`, for which the Potency entry is “inactive”.

As to `CCC(COC(=O)c1cc(OC)c(OC)c(OC)c1)(c1ccccc1)N(C)C` (stereo unspecified), the Potency result was “inactive”.

Consider `C=CCN1CC[C@]23c4c5ccc(O)c4O[C@H]2C(=O)CC[C@@]3(O)[C@H]1C5`, for which the Potency entry was “inactive”.

Take `CCOC(=O)C1(c2ccccc2)CCN(CCC(C#N)(c2ccccc2)c2ccccc2)CC1`: the Potency result is “inactive”.

Consider `CC(C)(C)NCC(O)c1cc(Cl)c(N)c(Cl)c1` (stereo unspecified), for which the Potency entry is “inactive”.

`CN1C[C@H](CNC(=O)OCc2ccccc2)C[C@@H]2c3cccc4c3c(cn4C)C[C@H]21`: the Potency entry was “inactive”.

As to `c1ccc2c(c1)Nc1ccccc1S2`, the Potency entry is “inactive”.

In the case of `C[C@H]1O[C@@H](O[C@H]2[C@@H](O)C[C@H](O[C@H]3[C@@H](O)C[C@H](O[C@H]4CC[C@@]5(C)[C@H](CC[C@@H]6[C@@H]5CC[C@]5(C)[C@@H](C7=CC(=O)OC7)CC[C@]65O)C4)O[C@@H]3C)O[C@@H]2C)C[C@H](O)[C@@H]1O`, the Potency was 112 nM (active).

`CCN(CC)C(=O)N[C@@H]1C=C2c3cccc4[nH]cc(c34)C[C@@H]2N(C)C1`: the Potency entry was “inactive”.

Regarding `N[C@@H]1C[C@H]1c1ccccc1`, the Potency entry is “inactive”.

Regarding `NN=C(N)N`, the Potency entry is “inactive”.

Take `Cc1ccc(S(=O)(=O)N[C@@H](CCCCN)C(=O)CCl)cc1`: the Potency result was “inactive”.

A short description of a further assay: qHTS assay to identify small molecule inhibitors of chordoma cells - UCH-2 (AID 1259356). Particulars: UCH-2 chordoma viability, CellTiter-Glo ATP luminescence, 48 h; series mostly up to 46.1 µM.
Regarding `O=C(O)c1ccc2[nH]cc(CCCCN3CC=C(c4ccccc4)CC3)c2c1`, the Potency entry was “inactive”.

Consider `CC[N+]1(C)CCCC(OC(=O)C(O)(c2ccccc2)c2ccccc2)C1` (stereo unspecified), for which the Potency entry was “inactive”.

As to `CC(=O)Nc1cc([As](=O)(O)O)ccc1O`, the Potency entry is “inactive”.

Regarding `CCCN1CCC[C@@H]2Cc3[nH]ncc3C[C@H]21`, the Potency result was “inactive”.

With `N[C@@H](Cc1ccc(Oc2cc(I)c(O)c(I)c2)c(I)c1)C(=O)O`, the Potency entry is “inactive”.

On to `CC(C)(N)Cc1ccc(Cl)cc1`, for which the Potency entry was “inactive”.

Regarding `NP(N)(=O)NC(=O)c1ccc(F)cc1`, the Potency result is “inactive”.

With `CC(C)NCC(O)c1ccccc1Cl` (stereo unspecified), the Potency entry was “inactive”.

Take `Cc1ncc(CNC(=O)N(CCCl)N=O)c(N)n1`: the Potency result is “inactive”.

As for `CN1C(=S)CN=C(c2ccccc2)c2cc(Cl)ccc21`, the Potency entry was “inactive”.

`CCOP(=S)(OCC)Oc1cc(C)nc(C(C)C)n1`: the Potency entry is “inactive”.

For the molecule `c1ccc(C2CC2)c(OCC2=NCCN2)c1`, the Potency entry is “inactive”.

As to `COc1ccccc1N1CCNCC1`, the Potency entry is “inactive”.

For the molecule `O=c1oc2ccccc2c(O)c1C(CC(O)c1ccc(-c2ccc(Br)cc2)cc1)c1ccccc1` (stereo unspecified), the Potency result is “inactive”.

Turning to `C=C1C[C@@H]2[C@H](CC[C@]3(C)C(=O)CC[C@@H]23)[C@@]2(C)C=CC(=O)C=C12`, the Potency result was “inactive”.

As for `CCCN1CCC[C@@H]2Cc3nc(N)ncc3C[C@H]21`, the Potency result is “inactive”.

On to `CCN(CC)CCN1C(=O)CN=C(c2ccccc2F)c2cc(Cl)ccc21`, for which the Potency result is “inactive”.

`O=C1NCN(c2ccccc2)C12CCN(CC1COc3ccccc3O1)CC2` (stereo unspecified): the Potency entry is “inactive”.

For the molecule `N#CC(C#N)=Cc1ccc(O)c(O)c1`, the Potency entry was “inactive”.

On to `Clc1ccc(CCC(Cn2ccnc2)Sc2c(Cl)cccc2Cl)cc1` (stereo unspecified), for which the Potency entry is “inactive”.

Consider `CC(CCc1ccccc1)NC(C)C(O)c1ccc(O)cc1` (stereo unspecified), for which the Potency entry was “inactive”.

In the case of `NCCc1cc(O)c(O)cc1O`, the Potency result is “inactive”.

On to `O=c1[nH]c2ccccc2n1C1CCN(CCCC(c2ccc(F)cc2)c2ccc(F)cc2)CC1`, for which the Potency entry was “inactive”.

For the molecule `CCC(COC(=O)c1cc(OC)c(OC)c(OC)c1)(c1ccccc1)N(C)C` (stereo unspecified), the Potency result was “inactive”.

For the molecule `C=CCN1CC[C@]23c4c5ccc(O)c4O[C@H]2C(=O)CC[C@@]3(O)[C@H]1C5`, the Potency result was “inactive”.

As for `CCOC(=O)C1(c2ccccc2)CCN(CCC(C#N)(c2ccccc2)c2ccccc2)CC1`, the Potency entry is “inactive”.

Take `CC(C)(C)NCC(O)c1cc(Cl)c(N)c(Cl)c1` (stereo unspecified): the Potency result was “inactive”.

As for `CN1C[C@H](CNC(=O)OCc2ccccc2)C[C@@H]2c3cccc4c3c(cn4C)C[C@H]21`, the Potency entry was “inactive”.

With `c1ccc2c(c1)Nc1ccccc1S2`, the Potency result is “inactive”.

For `C[C@H]1O[C@@H](O[C@H]2[C@@H](O)C[C@H](O[C@H]3[C@@H](O)C[C@H](O[C@H]4CC[C@@]5(C)[C@H](CC[C@@H]6[C@@H]5CC[C@]5(C)[C@@H](C7=CC(=O)OC7)CC[C@]65O)C4)O[C@@H]3C)O[C@@H]2C)C[C@H](O)[C@@H]1O`, the Potency is 46.1 nM (active).

With `CCN(CC)C(=O)N[C@@H]1C=C2c3cccc4[nH]cc(c34)C[C@@H]2N(C)C1`, the Potency result is “inactive”.

As for `Oc1cc(Cl)ccc1Oc1ccc(Cl)cc1Cl`, the Potency result was “inactive”.

As for `N[C@@H]1C[C@H]1c1ccccc1`, the Potency entry is “inactive”.

With `NN=C(N)N`, the Potency entry is “inactive”.

As for `Cc1ccc(S(=O)(=O)N[C@@H](CCCCN)C(=O)CCl)cc1`, the Potency entry is “inactive”.

Values taken from PubChem BioAssay (NCATS).
